# What was measured:
# Experiment in all cases: DAPPL (digital affinity profiling via proximity ligation, sequencing); 10 mM Tris-HCl pH 7.5, 50 mM NaCl, 1 mM DTT, 4% glycerol, room temperature, 30 min; GST-TFs on glutathione beads, 16-mer random dsDNA library, 0.1% formaldehyde crosslink after washing; high values mean tight binding
# [1] = target: T1, FLI1 (Homo sapiens, UniProt Q01543 1-452); settings: protein: recombinant; tags: N-terminal GST; dsDNA, one strand shown
# T1 sequence: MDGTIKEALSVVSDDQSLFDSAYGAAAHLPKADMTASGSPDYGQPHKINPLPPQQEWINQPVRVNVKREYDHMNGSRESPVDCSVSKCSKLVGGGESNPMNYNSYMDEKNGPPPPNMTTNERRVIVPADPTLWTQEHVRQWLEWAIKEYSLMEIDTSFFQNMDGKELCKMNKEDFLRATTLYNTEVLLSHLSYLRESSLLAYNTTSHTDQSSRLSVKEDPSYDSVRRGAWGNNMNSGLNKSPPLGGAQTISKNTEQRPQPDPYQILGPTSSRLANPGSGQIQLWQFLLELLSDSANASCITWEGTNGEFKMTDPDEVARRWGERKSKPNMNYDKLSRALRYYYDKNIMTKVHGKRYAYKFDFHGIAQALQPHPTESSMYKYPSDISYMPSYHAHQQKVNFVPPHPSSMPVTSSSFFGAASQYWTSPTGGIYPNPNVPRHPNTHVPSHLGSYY
# Procedure, shortened: (§1)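 After expression in yeast as GST fusions, human transcription factors were bound to glutathione beads, DNA-barcoded and mixed with a tag-only sample. The pools were incubated with 200 nmole of a 16-mer random double-stranded DNA library in Tris/NaCl/DTT/glycerol buffer (30 min, room temperature), washed and crosslinked with 0.1% formaldehyde. Proximity ligation with BsaI/T4 ligase ran for 1 h at 37 °C, before PCR amplification and sequencing on an Illumina NextSeq500. Binding signal is a hexamer's read frequency for a factor divided by its frequency for the tag-only sample.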
# [2] = target: T2, ELK1 (Homo sapiens, UniProt P19419 1-428); settings: protein: recombinant; tags: N-terminal GST; dsDNA, one strand shown
# T2 sequence: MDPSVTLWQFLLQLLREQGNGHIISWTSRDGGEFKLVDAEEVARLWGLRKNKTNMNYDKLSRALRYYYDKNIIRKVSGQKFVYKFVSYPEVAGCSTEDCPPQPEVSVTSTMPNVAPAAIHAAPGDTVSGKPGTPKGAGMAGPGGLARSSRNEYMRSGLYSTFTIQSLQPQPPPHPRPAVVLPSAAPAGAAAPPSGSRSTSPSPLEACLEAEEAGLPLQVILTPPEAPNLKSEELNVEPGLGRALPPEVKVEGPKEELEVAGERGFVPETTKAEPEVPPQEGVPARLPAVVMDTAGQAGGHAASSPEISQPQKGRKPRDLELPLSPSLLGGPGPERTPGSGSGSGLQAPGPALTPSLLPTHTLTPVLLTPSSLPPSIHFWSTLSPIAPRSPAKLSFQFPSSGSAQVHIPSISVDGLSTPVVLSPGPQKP
# Procedure, shortened: as §1
# [3] = target: T3, GABPA (Homo sapiens, UniProt Q06546 1-454); settings: protein: recombinant; tags: N-terminal GST; dsDNA, one strand shown
# T3 sequence: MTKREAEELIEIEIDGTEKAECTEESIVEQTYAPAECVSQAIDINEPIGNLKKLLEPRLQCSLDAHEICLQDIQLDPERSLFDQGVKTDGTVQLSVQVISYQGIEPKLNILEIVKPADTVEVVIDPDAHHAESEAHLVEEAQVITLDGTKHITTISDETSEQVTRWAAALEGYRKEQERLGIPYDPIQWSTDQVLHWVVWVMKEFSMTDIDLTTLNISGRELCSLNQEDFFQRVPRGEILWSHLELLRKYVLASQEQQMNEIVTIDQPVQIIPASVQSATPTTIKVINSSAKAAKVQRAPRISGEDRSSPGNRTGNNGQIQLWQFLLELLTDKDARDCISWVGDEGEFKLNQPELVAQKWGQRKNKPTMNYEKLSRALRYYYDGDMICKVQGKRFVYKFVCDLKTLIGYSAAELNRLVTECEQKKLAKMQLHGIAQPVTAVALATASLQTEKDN
# Procedure, shortened: as §1
# [4] = target: T4, ERG (Homo sapiens, UniProt P11308 1-479); settings: protein: recombinant; tags: N-terminal GST; dsDNA, one strand shown
# T4 sequence: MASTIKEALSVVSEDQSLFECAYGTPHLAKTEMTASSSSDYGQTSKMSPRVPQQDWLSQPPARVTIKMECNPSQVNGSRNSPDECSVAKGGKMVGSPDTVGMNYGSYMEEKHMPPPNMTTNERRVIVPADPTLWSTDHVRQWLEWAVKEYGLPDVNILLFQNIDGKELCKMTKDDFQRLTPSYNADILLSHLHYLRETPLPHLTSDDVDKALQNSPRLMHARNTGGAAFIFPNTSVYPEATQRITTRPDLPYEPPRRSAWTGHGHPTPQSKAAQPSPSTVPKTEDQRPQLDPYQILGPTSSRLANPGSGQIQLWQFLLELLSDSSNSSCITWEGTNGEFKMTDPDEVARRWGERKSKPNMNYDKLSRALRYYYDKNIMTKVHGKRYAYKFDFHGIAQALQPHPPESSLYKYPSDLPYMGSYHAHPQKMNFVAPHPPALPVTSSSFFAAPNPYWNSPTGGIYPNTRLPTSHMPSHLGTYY
# Procedure, shortened: as §1
# [5] = target: ELF1 (Homo sapiens, UniProt P32519 1-619); settings: protein: recombinant; tags: N-terminal GST; dsDNA, one strand shown
# ELF1, sequence (P32519 whole entry): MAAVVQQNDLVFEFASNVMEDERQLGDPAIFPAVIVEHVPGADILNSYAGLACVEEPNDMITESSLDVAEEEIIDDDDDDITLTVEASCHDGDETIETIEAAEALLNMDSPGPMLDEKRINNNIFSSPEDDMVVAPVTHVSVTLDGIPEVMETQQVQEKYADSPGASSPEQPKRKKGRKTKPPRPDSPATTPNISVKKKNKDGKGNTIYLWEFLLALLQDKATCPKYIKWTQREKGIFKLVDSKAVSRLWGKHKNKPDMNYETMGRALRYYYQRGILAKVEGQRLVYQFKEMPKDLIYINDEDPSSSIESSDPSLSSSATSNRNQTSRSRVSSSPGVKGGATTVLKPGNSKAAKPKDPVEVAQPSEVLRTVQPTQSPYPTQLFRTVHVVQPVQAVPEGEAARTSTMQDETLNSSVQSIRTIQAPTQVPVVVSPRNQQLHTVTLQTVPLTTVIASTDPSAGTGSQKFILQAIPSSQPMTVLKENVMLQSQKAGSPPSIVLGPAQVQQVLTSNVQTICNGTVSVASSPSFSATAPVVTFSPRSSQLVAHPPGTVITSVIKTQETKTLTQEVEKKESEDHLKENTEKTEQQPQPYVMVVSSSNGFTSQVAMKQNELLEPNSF
# Procedure, shortened: as §1
# [6] = target: T5, EHF (Homo sapiens, UniProt Q9NZC4 1-300); settings: protein: recombinant; tags: N-terminal GST; dsDNA, one strand shown
# T5 sequence: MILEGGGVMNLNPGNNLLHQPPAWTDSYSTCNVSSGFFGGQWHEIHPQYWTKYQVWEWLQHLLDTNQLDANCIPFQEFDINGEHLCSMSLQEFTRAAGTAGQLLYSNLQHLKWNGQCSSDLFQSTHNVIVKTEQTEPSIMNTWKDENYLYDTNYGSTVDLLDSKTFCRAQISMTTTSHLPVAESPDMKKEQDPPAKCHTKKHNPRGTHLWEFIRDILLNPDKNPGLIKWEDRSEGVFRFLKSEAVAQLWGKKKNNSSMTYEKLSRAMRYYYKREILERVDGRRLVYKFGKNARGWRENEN
# Procedure, shortened: as §1
# [7] = target: SPI1 (Homo sapiens, UniProt P17947 1-270); settings: protein: recombinant; tags: N-terminal GST; dsDNA, one strand shown
# Procedure, shortened: as §1
# [8] = target: SPIB (Homo sapiens, UniProt Q01892 1-262); settings: protein: recombinant; tags: N-terminal GST; dsDNA, one strand shown
# SPIB, sequence (Q01892 whole entry): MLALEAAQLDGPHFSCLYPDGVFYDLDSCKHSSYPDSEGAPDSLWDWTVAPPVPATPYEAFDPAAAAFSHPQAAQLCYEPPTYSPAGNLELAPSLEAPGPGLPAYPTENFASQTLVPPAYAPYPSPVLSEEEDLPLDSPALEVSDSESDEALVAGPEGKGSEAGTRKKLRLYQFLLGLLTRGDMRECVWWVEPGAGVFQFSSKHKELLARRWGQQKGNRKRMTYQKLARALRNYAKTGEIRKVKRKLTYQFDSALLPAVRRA
# Procedure, shortened: as §1
# [9] = target: T6, ELK3 (Homo sapiens, UniProt P41970 1-407); settings: protein: recombinant; tags: N-terminal GST; dsDNA, one strand shown
# T6 sequence: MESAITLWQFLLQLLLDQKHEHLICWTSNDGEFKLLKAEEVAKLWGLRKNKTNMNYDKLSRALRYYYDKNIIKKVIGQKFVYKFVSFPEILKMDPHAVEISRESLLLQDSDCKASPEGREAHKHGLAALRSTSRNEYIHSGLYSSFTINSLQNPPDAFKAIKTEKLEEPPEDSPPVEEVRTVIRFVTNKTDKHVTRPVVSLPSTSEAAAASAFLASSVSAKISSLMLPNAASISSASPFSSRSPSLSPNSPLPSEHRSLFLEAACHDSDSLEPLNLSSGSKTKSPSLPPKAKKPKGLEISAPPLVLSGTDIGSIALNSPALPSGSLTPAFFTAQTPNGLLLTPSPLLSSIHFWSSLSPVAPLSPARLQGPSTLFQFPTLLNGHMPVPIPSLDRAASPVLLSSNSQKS
# Procedure, shortened: as §1
# [10] = target: T7, FEV (Homo sapiens, UniProt Q99581 1-238); settings: protein: recombinant; tags: N-terminal GST; dsDNA, one strand shown
# T7 sequence: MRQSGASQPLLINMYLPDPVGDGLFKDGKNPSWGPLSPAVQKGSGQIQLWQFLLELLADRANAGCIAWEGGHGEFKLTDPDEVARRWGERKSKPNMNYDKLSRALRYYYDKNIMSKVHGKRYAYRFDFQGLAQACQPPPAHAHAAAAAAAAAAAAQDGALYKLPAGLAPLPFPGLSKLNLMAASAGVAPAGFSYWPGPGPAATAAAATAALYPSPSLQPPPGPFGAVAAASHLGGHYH
# Procedure, shortened: as §1
# [11] = target: ETV5 (Homo sapiens, UniProt P41161 1-510); settings: protein: recombinant; tags: N-terminal GST; dsDNA, one strand shown
# ETV5, sequence (P41161 whole entry): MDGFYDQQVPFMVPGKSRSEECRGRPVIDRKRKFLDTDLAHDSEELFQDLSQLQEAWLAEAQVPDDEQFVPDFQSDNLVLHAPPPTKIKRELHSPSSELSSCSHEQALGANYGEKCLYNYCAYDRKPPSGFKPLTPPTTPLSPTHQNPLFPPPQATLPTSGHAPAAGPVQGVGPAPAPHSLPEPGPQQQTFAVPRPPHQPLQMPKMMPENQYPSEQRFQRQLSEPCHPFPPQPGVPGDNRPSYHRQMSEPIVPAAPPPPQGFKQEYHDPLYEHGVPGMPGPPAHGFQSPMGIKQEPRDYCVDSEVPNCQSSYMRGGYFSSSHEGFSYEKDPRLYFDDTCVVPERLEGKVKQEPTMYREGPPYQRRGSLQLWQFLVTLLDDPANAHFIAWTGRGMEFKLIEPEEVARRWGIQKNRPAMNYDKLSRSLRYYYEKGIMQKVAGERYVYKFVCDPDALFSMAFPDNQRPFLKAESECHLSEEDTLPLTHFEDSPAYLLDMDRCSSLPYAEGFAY
# Procedure, shortened: as §1
# [12] = target: HSF1 (Homo sapiens, UniProt Q00613 1-529); settings: protein: recombinant; tags: N-terminal GST; chain copies: 3; dsDNA, one strand shown
# HSF1, sequence (Q00613 whole entry): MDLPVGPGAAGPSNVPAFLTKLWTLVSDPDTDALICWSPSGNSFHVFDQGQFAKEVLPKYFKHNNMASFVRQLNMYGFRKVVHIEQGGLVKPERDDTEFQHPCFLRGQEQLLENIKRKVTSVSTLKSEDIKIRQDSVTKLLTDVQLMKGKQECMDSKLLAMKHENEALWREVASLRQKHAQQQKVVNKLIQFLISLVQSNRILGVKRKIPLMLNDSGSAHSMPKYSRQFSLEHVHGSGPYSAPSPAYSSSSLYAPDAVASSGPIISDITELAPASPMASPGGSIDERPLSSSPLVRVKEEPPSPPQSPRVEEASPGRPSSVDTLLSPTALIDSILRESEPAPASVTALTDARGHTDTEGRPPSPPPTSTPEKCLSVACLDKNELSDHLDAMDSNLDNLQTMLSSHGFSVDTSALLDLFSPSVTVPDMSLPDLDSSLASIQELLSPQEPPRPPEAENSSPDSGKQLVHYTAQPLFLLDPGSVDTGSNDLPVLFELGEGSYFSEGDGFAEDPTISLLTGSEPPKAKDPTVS
# Procedure, shortened: as §1
# [13] = target: T8, SPIC (Homo sapiens, UniProt Q8N5J4 1-248); settings: protein: recombinant; tags: N-terminal GST; dsDNA, one strand shown
# T8 sequence: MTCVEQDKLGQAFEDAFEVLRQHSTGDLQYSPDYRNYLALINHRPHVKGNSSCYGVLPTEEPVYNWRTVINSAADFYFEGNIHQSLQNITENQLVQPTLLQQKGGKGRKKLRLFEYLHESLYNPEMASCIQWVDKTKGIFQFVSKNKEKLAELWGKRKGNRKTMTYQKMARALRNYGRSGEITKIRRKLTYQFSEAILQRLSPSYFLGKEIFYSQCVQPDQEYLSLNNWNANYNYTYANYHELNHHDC
# Procedure, shortened: as §1
# [14] = target: ELF4 (Homo sapiens, UniProt Q99607 1-663); settings: protein: recombinant; tags: N-terminal GST; dsDNA, one strand shown
# ELF4, sequence (Q99607 whole entry): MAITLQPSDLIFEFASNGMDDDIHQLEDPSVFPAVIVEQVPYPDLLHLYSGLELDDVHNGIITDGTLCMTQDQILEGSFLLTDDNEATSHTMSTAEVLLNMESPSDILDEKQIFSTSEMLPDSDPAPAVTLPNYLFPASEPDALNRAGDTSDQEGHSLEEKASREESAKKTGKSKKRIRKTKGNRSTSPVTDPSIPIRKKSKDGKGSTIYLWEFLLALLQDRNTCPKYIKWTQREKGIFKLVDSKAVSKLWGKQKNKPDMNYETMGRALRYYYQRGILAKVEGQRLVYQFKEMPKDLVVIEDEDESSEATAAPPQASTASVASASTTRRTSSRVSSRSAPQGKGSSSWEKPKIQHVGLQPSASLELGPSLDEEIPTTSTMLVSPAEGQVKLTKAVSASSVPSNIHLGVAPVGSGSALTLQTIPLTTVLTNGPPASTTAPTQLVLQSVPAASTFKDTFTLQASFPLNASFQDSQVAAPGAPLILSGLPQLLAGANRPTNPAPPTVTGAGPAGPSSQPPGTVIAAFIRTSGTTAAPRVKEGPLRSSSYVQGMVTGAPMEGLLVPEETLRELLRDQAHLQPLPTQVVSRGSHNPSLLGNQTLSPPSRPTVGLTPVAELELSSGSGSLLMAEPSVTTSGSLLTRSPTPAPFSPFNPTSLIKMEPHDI
# Procedure, shortened: as §1
# [15] = target: T9, ELK4 (Homo sapiens, UniProt P28324-2 1-405); settings: protein: recombinant; tags: N-terminal GST; dsDNA, one strand shown
# T9 sequence: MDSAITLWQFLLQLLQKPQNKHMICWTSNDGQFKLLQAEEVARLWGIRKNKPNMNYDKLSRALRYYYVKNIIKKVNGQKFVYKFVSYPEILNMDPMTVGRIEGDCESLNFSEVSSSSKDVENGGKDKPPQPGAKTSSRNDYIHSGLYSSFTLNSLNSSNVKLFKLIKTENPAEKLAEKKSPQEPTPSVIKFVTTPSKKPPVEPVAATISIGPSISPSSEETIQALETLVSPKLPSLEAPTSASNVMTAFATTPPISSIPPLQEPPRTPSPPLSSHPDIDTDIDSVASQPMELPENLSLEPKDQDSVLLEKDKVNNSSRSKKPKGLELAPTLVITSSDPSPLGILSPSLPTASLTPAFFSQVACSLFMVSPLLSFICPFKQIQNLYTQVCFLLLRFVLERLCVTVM
# Procedure, shortened: as §1
# [16] = target: T10, ETV2 (Homo sapiens, UniProt O00321 1-342); settings: protein: recombinant; tags: N-terminal GST; dsDNA, one strand shown
# T10 sequence: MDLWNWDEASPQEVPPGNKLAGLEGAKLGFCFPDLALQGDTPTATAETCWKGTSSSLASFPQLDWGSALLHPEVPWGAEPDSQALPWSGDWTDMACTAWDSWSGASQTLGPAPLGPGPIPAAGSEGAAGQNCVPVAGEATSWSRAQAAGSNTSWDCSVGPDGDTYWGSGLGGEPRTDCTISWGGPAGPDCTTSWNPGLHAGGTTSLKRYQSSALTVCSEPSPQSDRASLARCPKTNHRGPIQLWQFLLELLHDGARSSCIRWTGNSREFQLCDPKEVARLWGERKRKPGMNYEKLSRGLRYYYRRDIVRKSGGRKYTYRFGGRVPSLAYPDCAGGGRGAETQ
# Procedure, shortened: as §1
# [17] = target: T11, ELF3 (Homo sapiens, UniProt P78545 1-371); settings: protein: recombinant; tags: N-terminal GST; dsDNA, one strand shown
# T11 sequence: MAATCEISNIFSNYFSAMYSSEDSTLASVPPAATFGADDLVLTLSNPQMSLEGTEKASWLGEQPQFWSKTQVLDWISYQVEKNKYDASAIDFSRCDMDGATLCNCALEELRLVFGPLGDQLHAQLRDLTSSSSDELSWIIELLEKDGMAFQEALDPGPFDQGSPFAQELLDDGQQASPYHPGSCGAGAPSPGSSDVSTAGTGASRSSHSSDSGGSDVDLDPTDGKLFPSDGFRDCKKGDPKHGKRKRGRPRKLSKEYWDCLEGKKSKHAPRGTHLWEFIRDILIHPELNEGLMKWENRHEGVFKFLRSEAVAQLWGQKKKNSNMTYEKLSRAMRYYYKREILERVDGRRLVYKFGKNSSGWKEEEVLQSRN
# Procedure, shortened: as §1
# [18] = target: CRX (Homo sapiens, UniProt O43186 1-299); settings: protein: recombinant; tags: N-terminal GST; dsDNA, one strand shown
# CRX, sequence (O43186 whole entry): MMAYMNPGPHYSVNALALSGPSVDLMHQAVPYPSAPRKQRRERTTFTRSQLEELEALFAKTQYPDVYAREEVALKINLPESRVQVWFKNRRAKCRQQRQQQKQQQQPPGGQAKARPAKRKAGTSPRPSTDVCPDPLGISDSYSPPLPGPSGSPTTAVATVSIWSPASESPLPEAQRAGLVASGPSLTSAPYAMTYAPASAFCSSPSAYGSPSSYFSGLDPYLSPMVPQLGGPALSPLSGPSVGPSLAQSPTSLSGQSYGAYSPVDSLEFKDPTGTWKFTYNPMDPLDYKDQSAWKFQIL
# Procedure, shortened: as §1
# [19] = target: ETV1 (Homo sapiens, UniProt P50549 1-477); settings: protein: recombinant; tags: N-terminal GST; dsDNA, one strand shown
# ETV1, sequence (P50549 whole entry): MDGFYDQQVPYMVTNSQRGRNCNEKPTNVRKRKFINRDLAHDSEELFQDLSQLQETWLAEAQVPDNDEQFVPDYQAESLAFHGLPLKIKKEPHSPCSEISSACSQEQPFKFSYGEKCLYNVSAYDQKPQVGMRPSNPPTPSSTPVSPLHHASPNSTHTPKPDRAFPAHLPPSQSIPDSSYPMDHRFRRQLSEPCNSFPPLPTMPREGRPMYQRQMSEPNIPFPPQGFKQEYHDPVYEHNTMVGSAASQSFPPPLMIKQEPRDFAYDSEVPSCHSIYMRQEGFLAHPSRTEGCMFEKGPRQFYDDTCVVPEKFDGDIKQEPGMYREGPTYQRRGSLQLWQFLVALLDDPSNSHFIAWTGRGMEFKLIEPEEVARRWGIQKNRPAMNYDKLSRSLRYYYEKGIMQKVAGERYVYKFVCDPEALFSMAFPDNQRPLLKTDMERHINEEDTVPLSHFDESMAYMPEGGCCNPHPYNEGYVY
# Procedure, shortened: as §1
sequence,measurement,setting,value
TTCTTC,binding signal,[1],"1.92 fold enrichment (6-mer frequency, TF over GST control)"
same,binding signal,[2],"1.87 fold enrichment (6-mer frequency, TF over GST control)"
same,binding signal,[3],"1.79 fold enrichment (6-mer frequency, TF over GST control)"
same,binding signal,[4],"1.87 fold enrichment (6-mer frequency, TF over GST control)"
same,binding signal,[5],"1.85 fold enrichment (6-mer frequency, TF over GST control)"
same,binding signal,[6],"1.75 fold enrichment (6-mer frequency, TF over GST control)"
same,binding signal,[7],"1.8 fold enrichment (6-mer frequency, TF over GST control)"
same,binding signal,[8],"1.9 fold enrichment (6-mer frequency, TF over GST control)"
same,binding signal,[9],"2.25 fold enrichment (6-mer frequency, TF over GST control)"
same,binding signal,[10],"1.66 fold enrichment (6-mer frequency, TF over GST control)"
same,binding signal,[11],"1.87 fold enrichment (6-mer frequency, TF over GST control)"
same,binding signal,[12],"2.07 fold enrichment (6-mer frequency, TF over GST control)"
same,binding signal,[13],"1.74 fold enrichment (6-mer frequency, TF over GST control)"
same,binding signal,[14],"1.81 fold enrichment (6-mer frequency, TF over GST control)"
same,binding signal,[15],"1.69 fold enrichment (6-mer frequency, TF over GST control)"
same,binding signal,[16],"1.83 fold enrichment (6-mer frequency, TF over GST control)"
same,binding signal,[17],"1.74 fold enrichment (6-mer frequency, TF over GST control)"
same,binding signal,[18],"1.44 fold enrichment (6-mer frequency, TF over GST control)"
same,binding signal,[19],"1.9 fold enrichment (6-mer frequency, TF over GST control)"

# From publication PMC7862700, “An all-to-all approach to the identification of sequence-specific readers for epigenetic DNA modifications on cytosine”
